Assay outcomes from PubChem.
Shown is part of a subset that was picked to be rich in hits.
IMPase Li cell: cell-permeable IMPase inhibitors with lithium potentiation | CHO-M1 cells, IP1 TR-FRET (IP-One), carbachol + lithium | Potency, µM (highest dose often 59.4 µM), actives largely listed as inhibitors | actives 0.35% (n = 210,000) | AID 1457; active = well fitted inhibition curve with a large enough effect; inconclusive = small, poorly fitted or top-dose-only effect; inactive = no such curve, though single readings can be large or run the other way;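 note: IP1 builds up when IMPase is blocked and the TR-FRET signal falls; nearly all actives have a fitted effect of over 50% in size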
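Steps: plate 2000 CHO-M1 cells per well and culture 16–30 h; add compound and lithium; incubate 30 min, 37C; add d2-IP1 tracer and Eu cryptate anti-IP1 antibody in lysis buffer; read after 10 min at room temperature.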
Lamin A splicing: modulators of lamin A splicing; HeLa LMNA splicing GFP/RFP minigene ratio, 48 h; actives 0.01% (n = 200,000); Potency, µM (series often up to 46.1 µM), most hits filed as inhibitors; active = well fitted inhibition curve with a large enough effect in the signal ratio, with a control signal flat, not every such curve was filed as active; inconclusive = small, poorly fitted or top-dose-only effect, or effect the other way, or a change in a side signal; the % refers to the signal ratio
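S3 HeLa stable clones carrying a lamin A-EGFP splicing minigene plus DsRed2 were seeded at 600 cells/well in Opti-MEM with 2% FBS, pin-dosed and incubated 48 h at 37°C. Acumen cytometry (488 nm) gave the GFP/RFP total-intensity ratio.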
IMPase cell inh: IMPase inhibition in cells; CHO-M1 cells, IP1 accumulation, HTRF TR-FRET ratio; inhibition (IP1 accumulation), % at 46.1 µM; 120,000 tested, under 10 active; AID 901; active = well fitted curve in the direction sought with a large enough effect in the signal ratio, not every such curve was filed as active; inconclusive = small, poorly fitted or top-dose-only effect, or a change in a side signal; inactive = no such curve, though single readings can be large or run the other way; the % refers to the signal ratio;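 note: cells stimulated with carbachol in lithium chloride buffer; higher means more IMPase inhibition seen as more IP1 and lower FRET ratio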
Target sequence (P97697 whole entry, looked up): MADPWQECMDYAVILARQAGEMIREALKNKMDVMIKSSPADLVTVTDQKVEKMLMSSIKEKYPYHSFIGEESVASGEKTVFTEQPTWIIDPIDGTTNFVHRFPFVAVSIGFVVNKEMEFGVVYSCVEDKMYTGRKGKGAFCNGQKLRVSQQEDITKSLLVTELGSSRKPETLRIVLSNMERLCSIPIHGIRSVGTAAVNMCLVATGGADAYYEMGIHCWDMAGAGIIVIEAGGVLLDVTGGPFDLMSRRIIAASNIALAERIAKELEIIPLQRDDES
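CHO-M1 cells (CHO stably expressing M1 receptor), compound up to 46 uM final, stimulated with carbachol (50 uM as added) in buffer with 50mM LiCl, pH 7.4, 30 min at 37C. Cytosolic IP1 read by TR-FRET; AC50 from Hill fits.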
Numbers stand for hits; 0 = inactive; ? = inconclusive; - = not tested or not shown; [ ] = another dose, or the depositor's remark.

SMILES	IMPase Li cell	Lamin A splicing	IMPase cell inh
O=C(CNS(=O)(=O)c1ccc2ccccc2c1)OCC(=O)c1ccc(Br)s1	1.8µM	0	?
O=C(CSc1nc2c([nH]c3ccccc32)c(=O)n1-c1ccccc1)N1CCc2ccccc21	-	0	-
COc1ccc(/C(O)=C2/C(=O)C(=O)N(CCN3CCOCC3)C2c2ccc(C)cc2)cc1 (stereo not drawn)	?	0	0
N#CCCn1c(=O)c(-c2ccc(F)cc2)nc2cnc(N3CCNCC3)nc21	0	0	-
CC(=O)Nc1nc(C)c(C(C)=O)s1	0	0	0
CC(C)(C)c1nnc2sc(SCC(=O)c3ccccc3)nn2c1=O	0	?	0
COc1cccc(-c2nccc(NCc3ccccc3)n2)c1	0	?	-
CCN(CCCNC(=O)CN1N=C(c2ccc(OC)cc2)CCC1=O)c1cccc(C)c1	-	0	-
COc1cc(CN2CCCCC2)cc2cc(C(=O)O)c(=O)oc12	0	-	-
COc1ccc(OCC(=O)NC(=S)Nc2ccc3c4c(cccc24)CC3)cc1	7.08µM	0	-
Cc1ccc(-c2nnc(-c3cccc(Br)c3)o2)cc1	0	0	0
Cc1cnc(CNc2cc(-c3ccc(N(C)C)cc3)ncn2)cn1	0	0	-
CC(C)COC(=O)CNc1n[nH]c(=S)[nH]c1=O	?	0	?
CCCC[C@@H]1C[C@H]1C(NC(=O)c1cccnc1)c1ccc(-c2ccccc2)cc1 (stereo partly drawn)	0	-	-
OCc1cc2c(cn1)[nH]c1ccccc12	0	-	-
O=C(Oc1ccc2[nH]cc(CCN3C(=O)c4ccccc4C3=O)c2c1)c1ccco1	0	0	0
CCCC(=O)Nc1nc2c(ncn2[C@@H]2O[C@H]3COP(=O)(O)O[C@@H]3[C@@H]2OC(=O)CCC)c(=O)[nH]1	0	-	-
CCN(CC)S(=O)(=O)c1ccc(OC)c(NC(=O)COc2ccc3c(C)cc(=O)oc3c2)c1	6.3µM	0	?
O=C(Cn1cc(C(F)(F)F)cc(Cl)c1=O)Nc1cccc(Cl)c1	10µM	0	0
COc1cc2nc(=S)n3[nH]c(CCn4nc(C)cc4C)nc3c2cc1OC	10µM	0	?
N#Cc1c(-c2ccco2)nc(SCc2ccc(F)cc2)[nH]c1=O	12.6µM	0	?
COc1ccc(CNC(=O)CSc2nc(-c3ccccc3)cc(-c3cccs3)c2C#N)cc1	0	0	0
CCCCCCCCCCCCCCC/C=C\[C@H](O)[C@@H](NC(=O)CCCCCCCCCCCCC)OC (tested in a mixture with another compound)	-	-	0
COc1ccc(N2CC(O)=C(c3nc4ccccc4s3)C2=N)cc1	14.1µM	0	0
CCc1ccc(Cn2c(CNS(=O)(=O)c3ccc([N+](=O)[O-])cc3)nc3cccnc32)cc1	-	0	-
SMILES	IMPase Li cell	Lamin A splicing	IMPase cell inh
CCOC(=O)Cc1csc(SCn2nnc3ccccc3c2=O)n1	0	?	0
COc1ccc(-n2c(/C=C/c3cccc(C(F)(F)F)c3)nc3ccccc3c2=O)cc1Cl	-	0	-
CCSc1nnc(NC(=O)c2cc3c(s2)CCCC3)s1	5.62µM	0	0
C#CCSc1nc(-c2cccs2)ccc1C#N	0	0	?
COC(=O)c1ccccc1S(=O)(=O)N1CCc2nc(COc3ccccc3)c3c(c2C1)CO[C@@H](C)C3	0	0[9.22 µM]	-
Cc1cc(C(F)(F)F)c2c(N)c(C(=O)Nc3cc(C)on3)sc2n1	11.2µM	0	0
COC(=O)[C@@]1(Cc2ccc(OC)cc2)[C@H]2c3cc(C(=O)N(C)C)n(Cc4cc(F)c(F)c(F)c4)c3C[C@H]2CN1C(=O)c1ccccc1	0	-	-
Fc1ccc(N2N=C(c3cccs3)CC2c2ccccc2)cc1 (stereo not drawn)	10µM	-	-
CC(=O)C1=C(C)NC(SCC(=O)c2ccccc2)=C(C#N)C1CC(C)C (stereo not drawn)	10µM	0	?
COC(=O)c1ccc(C(NC(=O)c2ccco2)[C@]2(C)C[C@H]2C2CCCCC2)cc1 (stereo partly drawn)	0	-	-
Cn1c(-c2c(N)n(CCCc3ccccc3)c3nc4ccccc4nc23)nc2ccccc21	10µM	0	?
CCc1nnc(NC(=O)CSc2nnc(-c3ccccc3NC(=O)c3ccccc3)o2)s1	?	?	0
CCN1CC(O)=C(c2nc3ccccc3s2)C1=N	0	0	0
c1cc2c(cc1C(N1CCNCC1)N1CCNCC1)OCO2	0	-	-
Cc1c(Cl)c(C(=O)Nc2nc3ccccc3n2CCN2CCCCC2)nn1C	0	0	0
FC(F)(F)c1nc(=S)c2ccccc2[nH]1	3.16µM	-	-
COc1cccc(C2C(C(=O)c3cccs3)=C(O)C(=O)N2c2cc(C)on2)c1 (stereo not drawn)	10µM	0	?
COC(=O)C/C=C/[C@@H](C)[C@H](NC(=O)OCC(Cl)(Cl)Cl)c1cccc(OC)c1	0	-	-
N#Cc1ccc(CS(=O)(=O)c2nnnn2-c2ccccc2)cc1	0	-	-
Nc1c(C(=O)Nc2ccccc2F)sc2nc(Cc3ccccc3)cc(C(F)(F)F)c12	10µM	?	?
CCOC(=O)c1sc(-c2ccc(OC)cc2)cc1NC(C)=O	11.2µM	?	-
CCC1=C2CC[C@H]3C(=O)N(CC(=O)OC)C(=O)[C@H]3[C@H]2[C@@]2(C)C(=NCCc3c[nH]c4ccccc34)OC(=O)N2C1=O	0	-	-
NC(=NC1C2CC3CC(C2)CC1C3)Nc1ccc(I)cc1 (stereo not drawn)	0	-	0
C=C(C)C(=O)C1CCCCC1	0	-	-
Nc1ccc(S(=O)(=O)NCc2nccs2)cc1	0	-	-
SMILES	IMPase Li cell	Lamin A splicing	IMPase cell inh
COc1ccccc1-c1ccc2ncnc(Nc3ccccc3)c2c1	0	?	-
CCNc1ncc2nc(-c3ccc(Cl)cc3)c(=O)n(C3CC3)c2n1	5.01µM	-	-
CCOc1ccc(C2/C(=C(\O)c3ccc(OC)c(OC)c3)C(=O)C(=O)N2c2cc(C)on2)cc1OC (stereo not drawn)	0	0	0
Cn1c(=O)c(-c2cc(F)cc(F)c2)nc2cnc(Oc3cccc(Cl)c3)nc21	0	-	-
O=C(O)c1cc(O)c2c(c1)[C@H]([C@H]1c3cc(C(=O)O)cc(O)c3C(=O)c3c(O[C@@H]4OC(CO)C(O)C(O)C4O)cccc31)c1cccc(O[C@@H]3OC(CO)C(O)C(O)C3O)c1C2=O (stereo partly drawn)	0	?	-
Cc1ccc(-c2ccc(C(=O)O)c(C)n2)cc1	0	0	-
COc1cc(OC)cc(-n2nnnc2SCC(=O)Nc2ccc(C(C)=O)cc2)c1	3.5µM	0	0
Cn1c(=O)c(-c2ccc(Cl)cc2)nc2cnc(Oc3cccc(Cl)c3)nc21	12.6µM	?	-
CCN(CC)C[C@@H](O)c1ccc2ccc3ccccc3c2c1	0	-	-
CC(C)CNC(=O)O	0	-	-
COc1ccc2nc(SC)c(C#N)cc2c1	11.2µM	-	-
C[N+]1(C)CCO[C@](O)(c2ccccc2)C1	0	-	-
Cc1cc(C(=O)OCC(=O)c2ccc(Br)s2)no1	6.3µM	0	?
C/C=C/C1=Cc2ccccc2C(CC(=O)OC)N1C(=O)OC (stereo not drawn)	0	0[9.22 µM]	-
c1ccc(CN(CCN(Cc2ccccn2)Cc2ccccn2)Cc2ccccn2)nc1	0	-	-
Brc1cc(Br)c2nc(-c3cccs3)ccc2c1	10µM	0	?
Cc1c(Cl)cc(C(C)(C)C)c(O)c1Cc1c(C)c(Cl)cc(C(C)(C)C)c1O	0	-	-
CCNc1ncc2nc(-c3ccc(Cl)cc3)c(=O)n(Cc3ccc(F)cc3)c2n1	2µM	?	-
